Among all 200,000 compounds or so, about 360 (0.18%) were called active. The sample holds actives, similar compounds and a random draw of the others, so the mix is not that of the screen. Unmarked numbers belong to inactive results. No stated cut-off is given here; in the data, active means inhibition above about 25%; inactive means the rest.

This experiment deals with Toll-like receptor 4 (Homo sapiens) + Myeloid differentiation primary response protein MyD88 (Homo sapiens) (UniProt O00206+Q99836). Put plainly: inhibitors of TLR4-MyD88 association in cells, primary screen, cell-based, HeLa CL3-4, BLA complementation, FRET ratio (AID 861).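 Further: 0% = vehicle and 100% = reference inhibitor.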 The following applies: HeLa CL3-4 TLR4/MyD88 BLA complementation, at 8.4 µM, hits give high values.
Sequence of Toll-like receptor 4 (Homo sapiens) + Myeloid differentiation primary response protein MyD88 (Homo sapiens) (O00206 whole entry, looked up): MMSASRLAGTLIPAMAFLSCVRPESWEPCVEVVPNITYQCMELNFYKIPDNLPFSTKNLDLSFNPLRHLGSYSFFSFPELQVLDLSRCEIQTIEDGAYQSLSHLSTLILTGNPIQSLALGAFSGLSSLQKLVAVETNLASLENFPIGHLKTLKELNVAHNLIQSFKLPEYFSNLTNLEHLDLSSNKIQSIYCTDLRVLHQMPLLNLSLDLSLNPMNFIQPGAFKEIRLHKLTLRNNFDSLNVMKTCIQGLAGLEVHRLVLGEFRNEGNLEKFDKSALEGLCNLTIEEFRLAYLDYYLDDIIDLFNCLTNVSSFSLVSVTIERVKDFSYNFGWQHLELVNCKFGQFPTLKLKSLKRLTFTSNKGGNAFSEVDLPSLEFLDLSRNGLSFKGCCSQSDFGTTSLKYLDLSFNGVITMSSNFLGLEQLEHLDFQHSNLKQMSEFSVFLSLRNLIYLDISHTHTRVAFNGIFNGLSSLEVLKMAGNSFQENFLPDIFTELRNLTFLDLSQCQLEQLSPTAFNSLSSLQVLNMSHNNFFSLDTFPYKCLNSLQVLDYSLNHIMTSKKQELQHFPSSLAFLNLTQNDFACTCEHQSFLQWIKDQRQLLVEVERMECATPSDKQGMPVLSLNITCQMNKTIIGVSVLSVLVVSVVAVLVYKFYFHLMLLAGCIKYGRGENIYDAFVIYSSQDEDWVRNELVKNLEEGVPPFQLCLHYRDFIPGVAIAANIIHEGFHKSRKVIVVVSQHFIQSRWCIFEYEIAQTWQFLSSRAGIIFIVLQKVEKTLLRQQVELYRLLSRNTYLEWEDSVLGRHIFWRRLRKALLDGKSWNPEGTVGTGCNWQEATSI
Sequence of Toll-like receptor 4 (Homo sapiens) + Myeloid differentiation primary response protein MyD88 (Homo sapiens) (Q99836 whole entry, looked up): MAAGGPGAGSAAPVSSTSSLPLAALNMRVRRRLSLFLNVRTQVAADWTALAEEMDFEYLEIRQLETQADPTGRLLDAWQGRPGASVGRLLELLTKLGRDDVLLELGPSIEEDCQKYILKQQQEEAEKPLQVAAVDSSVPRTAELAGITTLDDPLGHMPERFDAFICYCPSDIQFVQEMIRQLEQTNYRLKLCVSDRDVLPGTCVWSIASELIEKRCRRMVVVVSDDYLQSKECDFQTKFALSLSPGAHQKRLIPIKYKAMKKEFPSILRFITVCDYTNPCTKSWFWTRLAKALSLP
What is called inhibition is the change of the read-out against control, counted positive when it falls. For the compound `Cc1ccnc2nc(C(=O)OCC(=O)N(CC(C)C)CC(C)C)nn12`, the inhibition was -2.14%. The value for `Cc1cccc(C(=O)N2CCc3c([nH]c4ccccc34)C2CC(C)C)n1` (configuration not stated) was -16.4%. The value for `COc1ccc(-c2nn(-c3ccccc3)cc2/C=N/Nc2ccccn2)cc1OC` was -3.61%; that for `Cc1ccc2[nH]c(=O)c(CN3CCCCC3)c(-c3ccccc3)c2c1` was 16.6%. The value for `O=C(CCN1C(=O)c2ccncc2C1=O)Nc1cc(F)ccc1F` was 1.62%; that for `COc1ccc(C2Nc3ccccc3C(=O)N2c2ccc(Cl)cc2)cc1Cn1cc([N+](=O)[O-])cn1` (configuration not stated) was -3.28%. In the case of `O=C(COC(=O)c1cc(-c2cccs2)nn1-c1ccccc1)Nc1cc([N+](=O)[O-])ccc1Cl`, the inhibition is 7.72%.

With `Cc1ccc(OCc2nnc(SC3CCc4ccccc4C3=O)n2C)cc1` (configuration not stated), the inhibition was -13.3%.

As to `O=C(c1ccc2ccccc2n1)N1CCN(c2ccccc2Cl)CC1`, the inhibition was -7.41%. In the case of `CCN(CC)c1ccc2c(Nc3ccccc3)c(C=O)c(=O)oc2c1`, the inhibition is 6.79%. The value for `COC(=O)/C(=C1\Oc2ccc(C(C)(C)C)cc2S1)C(F)(F)F` was 6.06%; that for `CC1(c2ccccc2)CC(C)(C)N(C(=O)c2cc([N+](=O)[O-])cc([N+](=O)[O-])c2)c2ccccc21` (configuration not stated) was -16.2%; that for `O=C(Nc1nnc(-c2ccco2)o1)c1ccc(S(=O)(=O)N2CCOCC2)cc1` was 9.33%. The value for `CCCCN(CC)C(=O)c1ccc2c(c1)OCO2` was -2.02%. As for `O=C(/C=C/c1ccc(F)cc1)Nc1cccc(S(=O)(=O)Nc2cccc(C(F)(F)F)c2)c1`, the inhibition is -0.34%. On to `O=C(NNC(=S)Nc1ccccc1)c1cccc(S(=O)(=O)N2CCOCC2)c1`, for which the inhibition was -2.25%. Turning to `Cc1nnc(-c2ccc(Oc3ccc(C)c(C)c3)c([N+](=O)[O-])c2)o1`, the inhibition is 2.54%. Turning to `O=C(CCCOc1ccccc1)NCc1ccco1`, the inhibition is 9.17%. As to `CC1=NN(c2cccc(Cl)c2)C(=O)C12CC(C)=C(C)CS2` (configuration not stated), the inhibition is 2.14%. For the compound `CC1CCN(C(=S)c2cccc(O)c2)CC1`, the inhibition was -6.27%. As to `C=CCN1C(=O)C(O)(CC(=O)c2ccccn2)c2ccccc21` (configuration not stated), the inhibition is 0.55%. Consider `Cc1cc(C)cc(OCC(=O)NCc2cc(C)nc3ccccc23)c1`, for which the inhibition is 8.6%. The value for `CCN(CC)CCn1c(/N=C/c2cc(Br)ccc2O)nc2ccccc21` was 7.14%; that for `COc1cc(NC(=S)N2CCCC(C)C2)cc(OC)c1OC` (configuration not stated) was 6.42%. The value for `Cc1cc(-c2csc(N)n2)c(C)n1Cc1ccccc1` was 5.78%; that for `N/C(=N/O)c1cccn1Cc1ccccc1[N+](=O)[O-]` was -3.45%.

Regarding `CCOC(=O)CCCN1CC(O)=C(c2nc3ccccc3s2)C1=N`, the inhibition is -14.8%. In the case of `CN(c1ccccc1)c1nc(N)c([N+](=O)[O-])c(NCc2ccco2)n1`, the inhibition was -1.5%. As for `O=C1c2cccc3c([N+](=O)[O-])ccc(c23)C(=O)N1CC1CCCO1` (configuration not stated), the inhibition is 84.1% (active). The value for `Cc1ccccc1OCCOc1ccc([N+](=O)[O-])cc1/C=N/n1cnnc1` was -17.5%. The value for `CCSc1nc(C)nc2c1oc1ccccc12` was 1.7%; that for `CNc1nc(Nc2ccc(C)c(Cl)c2)nc(N)c1[N+](=O)[O-]` was -5.76%; that for `CC1CCN(C(=O)c2ccc(CSc3ccc(Cl)cc3)cc2)CC1` was 2.08%.

For the compound `N#CC1(NC(=O)COc2ccc3oc4ccccc4c3c2)CCCCC1`, the inhibition is -7.56%. The value for `CCOc1ccc(-c2n[nH]c(=S)n2/N=C/c2cc3c(cc2[N+](=O)[O-])OCO3)cc1` was -2.5%. The value for `O=C1NC(=O)C2C1C(c1ccc([N+](=O)[O-])cc1)=NN2Cc1ccccc1` (configuration not stated) was 44.1% (active); that for `CCOC(=O)c1[nH]cnc1C(=O)Nc1ccccc1C` was 4.26%. The value for `O=C1Nc2ccccc2C12Nc1ccccc1S2` (configuration not stated) was -1.86%; that for `O=C(CSc1nnc(Nc2ccccc2)s1)Nc1cccnc1Cl` was -6.41%. For the compound `Cc1cccc(C)c1NC(=O)C1CCCN1C(=O)OC(C)(C)C` (configuration not stated), the inhibition was -1.58%.

With `CCn1c(SCc2cc(=O)n3ccsc3n2)nc2ccccc21`, the inhibition was -21.4%.

On to `CCOC(=O)c1sc(NC(=O)CSc2nc(O)c(Cc3ccccc3)c(=O)[nH]2)nc1C`, for which the inhibition was 1.47%.

`Cc1cccc(C(=O)Nc2ccccc2C(=O)NCc2cccnc2)c1`: the inhibition is -0.85%. The value for `Nc1cc(C(F)(F)F)ccc1N1CCOCC1` was 2.5%; that for `CCOc1cc(NC(=S)NCc2ccco2)c(OCC)cc1NC(=O)c1ccco1` was -15.2%. The value for `CC(=O)c1c(C)[nH]c(C(=O)OCC(=O)Nc2sc3c(c2C#N)CCCC3)c1C` was -2.59%; that for `C=C(C)C1CC=C(C)/C(=N\NC(=O)CNc2ccccc2OC)C1` (configuration not stated) was 3.79%. The value for `COC(=O)Cc1nc2ccccc2[nH]1` was 9.21%. As for `Cc1ccc(Oc2cc(NC(=O)CCCn3nc(C)c([N+](=O)[O-])c3C)cc([N+](=O)[O-])c2)cc1`, the inhibition is -10.9%. The value for `O=C(Nc1ccccc1)O/N=C1\CCCCC1c1ccc([N+](=O)[O-])cc1[N+](=O)[O-]` (configuration not stated) was 5.14%; that for `COc1cccc(NCCC(=O)c2cccc([N+](=O)[O-])c2)c1` was 9.38%.

For the compound `COc1cc(C(=S)NCc2ccccc2)cc(Br)c1O`, the inhibition is -2.71%.

Regarding `Cc1nnc(SCC(=O)N2c3ccccc3C(C)(c3ccc(Cl)cc3)CC2(C)C)s1` (configuration not stated), the inhibition was -17.2%. The value for `CCOC(=O)C1=C(CC)Nc2ccccc2N=C1N` was -10.4%.

On to `COC(=O)C1=NN(c2ccccc2)C2C(=O)N(c3ccccc3OC)C(=O)C12` (configuration not stated), for which the inhibition was 0.17%. On to `COc1ccc2cc(CCl)c(Cl)nc2c1`, for which the inhibition was 2.67%. On to `COc1cccc(OC)c1C(=O)NC(=S)Nc1ccc(N2CCOCC2)c(Cl)c1`, for which the inhibition is -0.95%. For `CS(=O)(=O)N(Cc1ccccc1Cl)c1ccc(C(=O)NCc2cccnc2)cc1`, the inhibition is -15.2%.

`CCC(C)(C)NC(=O)C(c1ccccn1)N(C(=O)c1csnn1)c1ccccc1` (configuration not stated): the inhibition is 2%. On to `CN(C)CCCN1C(=O)CSC1c1ccc([N+](=O)[O-])cc1` (configuration not stated), for which the inhibition is 2.09%. Consider `COc1ccc(-c2oc3ncn(Cc4ccco4)c(=N)c3c2-c2ccc(OC)cc2)cc1`, for which the inhibition was -4.97%. `COc1ccc(Cc2nnc(N/N=C/c3ccccc3O)[nH]c2=O)cc1OC`: the inhibition was -8.91%. The value for `CCO/C=C1\C(=O)N(c2ccc(OCC)cc2)C(=O)c2ccccc21` was 5.91%; that for `COc1ccc(/C=C2/C(=O)OCc3cc(OC)c(OC)cc32)c(OC)c1` was -8.99%. Regarding `COc1ccc(-c2onc(C)c2-c2ccc3c(c2)OCCO3)c(O)c1`, the inhibition is 1.48%. In the case of `CC1=NN(c2ccccc2)C(=O)C1C(=O)c1ccc([N+](=O)[O-])cc1` (configuration not stated), the inhibition is 1.28%. For `O=C(c1ccc(F)cc1)c1cn(Cc2ccc(F)cc2)c2cc3c(cc2c1=O)OCCO3`, the inhibition was -6.89%.

On to `COCCCNC(=O)C1CCC(CNS(=O)(=O)c2ccc(OC)cc2)CC1` (configuration not stated), for which the inhibition was 3.23%. On to `C[n+]1ccc(/C=C/c2c[nH]c3ccccc23)cc1`, for which the inhibition was 35.4% (active). For `Oc1ccccc1C=NC1CCCCC1N=Cc1ccccc1O` (configuration not stated), the inhibition is -2.31%.

Turning to `COc1ccc(F)c(-c2nc(CN3CCC(c4ccccc4)CC3)c(C)o2)c1`, the inhibition is -6.39%. Take `COc1ccccc1N1N=C(c2cccs2)CC1c1ccccc1` (configuration not stated): the inhibition is 44.4% (active).

With `CC12CN(NC(=O)c3ccc(Cl)cc3)C3(C#N)CC1CCC23C` (configuration not stated), the inhibition was 1.1%. On to `CCCCCCOc1ccc(OC(=O)c2cccnc2)cc1`, for which the inhibition was -5.46%. Take `CC(=O)Nc1ccc(C(=O)CSc2nc3ccc(C)cc3[nH]2)cc1`: the inhibition is 5.15%. The value for `Nc1nc(SCC(=O)NCCN2CCOCC2)nc2sc3c(c12)CCC3` was 4.71%.

For `O=C(CN1CCCCC1)Nc1ccccc1Cl`, the inhibition is -3.05%. In the case of `O=C(CN1CCCC1)N1CCN(c2ccccc2)CC1`, the inhibition is -1.74%. The value for `COC(=O)Cc1cc(=O)n(-c2nc3ccccc3s2)[nH]1` was 25.2% (active). With `Cc1ccc(C)c(NC(=O)CCC(=O)N/N=C2/CC(=O)CC(C)(C)C2)c1`, the inhibition is 6.45%.

As to `CC(=O)c1cc(C#N)c(N2CCCCC2)nc1C`, the inhibition is 7.39%.

For the compound `CCCCN(C(=O)COc1ccc(NC(C)=O)cc1)C1CCS(=O)(=O)C1` (configuration not stated), the inhibition is 5.19%. Take `CCOc1ccc(-n2cnnn2)cc1S(=O)(=O)N1CCC(C)CC1C` (configuration not stated): the inhibition was -2.33%. The value for `CCOC(=O)c1c(N)sc(C(C)=O)c1C` was 1.12%.

On to `Cc1nc(Cl)c2oc3ccccc3c2n1`, for which the inhibition was 35.2% (active). The value for `COc1ccc(NC(=S)Nc2ccc(S(N)(=O)=O)cc2)c(C)c1` was -9.09%; that for `CCn1cc(-c2cc(C(=O)O)on2)c(C)n1` was 1.59%.

With `COC(CNC(=O)Cn1ncc2ccsc2c1=O)OC`, the inhibition was -15.6%. The value for `CC(Sc1nc2c([nH]c3ccccc32)c(=O)n1C)c1ccccc1` (configuration not stated) was 8.9%; that for `CCC1C(=O)c2ccccc2N(C)C1=O` (configuration not stated) was 3.79%; that for `O=C(O)c1ccc2c(c1)C(=O)N(c1ccc(/C=C/C(=O)c3ccccc3)cc1)C2=O` was -0.8%. In the case of `O=[N+]([O-])c1ccc(N2CCN(CC(O)COc3ccccc3)CC2)cc1` (configuration not stated), the inhibition is 5.02%.

Consider `O=C(NC1CC1)C1CCCN(C(=O)NC2CCCCC2)C1` (configuration not stated), for which the inhibition was 5.9%. The value for `C=C1c2cc(CC)ccc2NC(=O)N1c1ccc(C)cc1` was 1.66%; that for `CN(CCC1CCOCC1)Cc1cn[nH]c1-c1ccc(-c2ccccc2)cc1` was -6.36%; that for `O=C(NCc1ccco1)c1ccc(NS(=O)(=O)c2cccc([N+](=O)[O-])c2)cc1` was 11.7%.

In the case of `Cc1cccc(C(=O)NC(=S)N2CCN(c3ccc([N+](=O)[O-])cc3)CC2)c1`, the inhibition is -12.6%.

The values are drawn from PubChem BioAssay AID861 (The Scripps Research Institute Molecular Screening Center, 2007).
